Test results published in the supplement of paper PMC7411054.
Where a name gives a salt, the structure may show the parent alone.

Experiments:
Assay in all cases: lowest phenotypically active concentration; higher = less potent
Details in all cases: treatment time: 24 h
HepG2-ACTB-RAB5A = test system: HepG2-ACTB-RAB5A
Outline: (§1)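 Each of fifteen gene-edited A549, HepG2 and WPMY1 reporter lines, marked with BFP for segmentation and GFP and RFP/FusionRed, was treated in four wells at 0.3, 1, 3 or 9 µM for 24 h prior to live imaging. Normalisation of per-well live-cell features used solvent control wells. Deviation needed ≥3 of 4 wells beyond the 95th percentile of control Euclidean distances, and reproducibility needed a median replicate Pearson correlation above the 95th percentile of non-replicates. Both were required for phenotypic activity.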

HepG2-CANX-COX4 = test system: HepG2-CANX-COX4
Outline: as §1

HepG2-GM130-SQSTM1 = test system: HepG2-GM130-SQSTM1
Outline: as §1

HepG2-TP53BP1-CLTA = test system: HepG2-TP53BP1-CLTA
Outline: as §1

HepG2-TUBA1B-RELA = test system: HepG2-TUBA1B-RELA
Outline: as §1

WPMY1-ACTB-RAB5A = test system: WPMY1-ACTB-RAB5A
Outline: as §1

WPMY1-CANX-COX4 = test system: WPMY1-CANX-COX4
Outline: as §1

WPMY1-GM130-SQSTM1 = test system: WPMY1-GM130-SQSTM1
Outline: as §1

WPMY1-TP53BP1-CLTA = test system: WPMY1-TP53BP1-CLTA
Outline: as §1

WPMY1-TUBA1B-RELA = test system: WPMY1-TUBA1B-RELA
Outline: as §1

Measured: lowest phenotypically active concentration

Cc1ncc(-c2ccnc(Nc3ccc(S(C)(=O)=O)cc3)n2)n1C(C)C
≤ 0.3 µM: all assays above

COc1c(C)cnc(Cn2cnc3c(Cl)nc(N)nc32)c1C
≤ 0.3 µM: all assays above

C=CC(=O)N1CCC[C@@H](n2nc(-c3cccc(C(=O)Nc4ccc(C(C)C)c(C)c4)c3)c3c(N)ncnc32)C1
3 µM: WPMY1-CANX-COX4 | WPMY1-GM130-SQSTM1 | WPMY1-TUBA1B-RELA
9 µM: WPMY1-TP53BP1-CLTA
1 µM: all other assays above

O=C(NCCCNc1nc(Nc2cccc(NC(=O)N3CCCC3)c2)ncc1I)c1cccs1
1 µM: HepG2-CANX-COX4 | HepG2-TP53BP1-CLTA
≤ 0.3 µM: HepG2-TUBA1B-RELA
3 µM: all other assays above

CC(C)(C)Nc1nc(Nc2ccc(C(N)=O)cc2)cc(N)c1C#N
9 µM: WPMY1-CANX-COX4 | WPMY1-TUBA1B-RELA
3 µM: all other assays above

Cc1ccc(C(=O)N(CCCN)[C@@H](c2nc3cc(Cl)ccc3c(=O)n2Cc2ccccc2)C(C)C)cc1 [Ispinesib]
3 µM: WPMY1-CANX-COX4
≤ 0.3 µM: all other assays above

CC(C)NCCCn1c(Sc2cc3c(cc2I)OCO3)nc2c(N)ncnc21
≤ 0.3 µM: all assays above

Nc1nc(Cl)nc2c1ncn2[C@@H]1O[C@H](CO)[C@@H](O)[C@@H]1F [clofarabine]
3 µM: WPMY1-GM130-SQSTM1
9 µM: WPMY1-CANX-COX4
≤ 0.3 µM: all other assays above

Nc1nc(Cl)nc2c1ncn2[C@H]1C[C@H](O)[C@@H](CO)O1 [cladribine]
1 µM: WPMY1-ACTB-RAB5A | WPMY1-TP53BP1-CLTA | WPMY1-TUBA1B-RELA
3 µM: WPMY1-GM130-SQSTM1
9 µM: WPMY1-CANX-COX4
≤ 0.3 µM: all other assays above

C=CC(=O)Nc1cccc(Nc2nc(Nc3ccc(OCCOC)cc3)ncc2F)c1
9 µM: HepG2-TP53BP1-CLTA | HepG2-TUBA1B-RELA | WPMY1-TP53BP1-CLTA
3 µM: all other assays above

COCC(=O)O[C@]1(CCN(C)CCCc2nc3ccccc3[nH]2)CCc2cc(F)ccc2[C@@H]1C(C)C [mibefradil]
3 µM: HepG2-TUBA1B-RELA
9 µM: all other assays above

CN1CC[C@H](c2c(O)cc(O)c3c(=O)cc(-c4ccccc4Cl)oc23)[C@H](O)C1 [Flavopiridol hydrochloride]
≤ 0.3 µM: all assays above

O=C1NC(=O)[C@@H](c2cn3c4c(cccc24)CCC3)[C@@H]1c1c[nH]c2ccccc12 [tivantinib]
≤ 0.3 µM: WPMY1-ACTB-RAB5A
1 µM: all other assays above

Cc1ccc(NC(=O)c2ccc(CN3CCN(C)CC3)cc2)cc1Nc1nc(-c2cccnc2)cs1 [masitinib]
≤ 0.3 µM: WPMY1-GM130-SQSTM1
9 µM: HepG2-TUBA1B-RELA | WPMY1-TP53BP1-CLTA | WPMY1-TUBA1B-RELA
3 µM: all other assays above

CCC1(O)CC2CN(CCc3c([nH]c4ccccc34)C(C(=O)OC)(c3cc4c(cc3OC)N(C)C3C(O)(C(=O)OC)C(OC(C)=O)C5(CC)C=CCN6CCC43C65)C2)C1 (stereo not given) [Vinblastine sulfate]
1 µM: HepG2-TP53BP1-CLTA
≤ 0.3 µM: all other assays above

COc1c(Nc2cc(C)[nH]n2)nc(Sc2ccc(S(=O)(=O)Cc3cccc([N+](=O)[O-])c3F)cc2F)nc1N1CCOCC1 [Centrinone]
1 µM: HepG2-GM130-SQSTM1 | WPMY1-ACTB-RAB5A
9 µM: HepG2-ACTB-RAB5A
3 µM: all other assays above

Cc1ccc2nc(NCCN)c3ncc(C)n3c2c1
3 µM: all assays above

COc1ccc(N(C)c2nc(C)nc3ccccc23)cc1 [MPC 6827 hydrochloride]
≤ 0.3 µM: all assays above

Cc1cn(CCN2CCN(c3ccccc3-c3cc(C#N)cc(C(=O)NCCCN4CCCC4)c3)CC2)c2ccccc12
9 µM: HepG2-CANX-COX4
1 µM: HepG2-ACTB-RAB5A
3 µM: all other assays above
